In PMC4336329 (PLoS ONE, 2015):
The whole screen tested about 310,000 compounds, of which about 2,200 (0.71%) showed an effect of 50% or more. Effects have a minus sign here. The sample holds strong results, similar compounds and a random draw of the others, so the mix is not that of the screen.

What follows are molecules tested against human ether-à-go-go-related gene (hERG) potassium channel (human, UniProt Q12809) (assay: primary screen, population patch clamp on CHO cells stably expressing hERG; higher = less effect of the substance).
human ether-à-go-go-related gene (hERG) potassium channel, sequence (Q12809 whole entry, looked up): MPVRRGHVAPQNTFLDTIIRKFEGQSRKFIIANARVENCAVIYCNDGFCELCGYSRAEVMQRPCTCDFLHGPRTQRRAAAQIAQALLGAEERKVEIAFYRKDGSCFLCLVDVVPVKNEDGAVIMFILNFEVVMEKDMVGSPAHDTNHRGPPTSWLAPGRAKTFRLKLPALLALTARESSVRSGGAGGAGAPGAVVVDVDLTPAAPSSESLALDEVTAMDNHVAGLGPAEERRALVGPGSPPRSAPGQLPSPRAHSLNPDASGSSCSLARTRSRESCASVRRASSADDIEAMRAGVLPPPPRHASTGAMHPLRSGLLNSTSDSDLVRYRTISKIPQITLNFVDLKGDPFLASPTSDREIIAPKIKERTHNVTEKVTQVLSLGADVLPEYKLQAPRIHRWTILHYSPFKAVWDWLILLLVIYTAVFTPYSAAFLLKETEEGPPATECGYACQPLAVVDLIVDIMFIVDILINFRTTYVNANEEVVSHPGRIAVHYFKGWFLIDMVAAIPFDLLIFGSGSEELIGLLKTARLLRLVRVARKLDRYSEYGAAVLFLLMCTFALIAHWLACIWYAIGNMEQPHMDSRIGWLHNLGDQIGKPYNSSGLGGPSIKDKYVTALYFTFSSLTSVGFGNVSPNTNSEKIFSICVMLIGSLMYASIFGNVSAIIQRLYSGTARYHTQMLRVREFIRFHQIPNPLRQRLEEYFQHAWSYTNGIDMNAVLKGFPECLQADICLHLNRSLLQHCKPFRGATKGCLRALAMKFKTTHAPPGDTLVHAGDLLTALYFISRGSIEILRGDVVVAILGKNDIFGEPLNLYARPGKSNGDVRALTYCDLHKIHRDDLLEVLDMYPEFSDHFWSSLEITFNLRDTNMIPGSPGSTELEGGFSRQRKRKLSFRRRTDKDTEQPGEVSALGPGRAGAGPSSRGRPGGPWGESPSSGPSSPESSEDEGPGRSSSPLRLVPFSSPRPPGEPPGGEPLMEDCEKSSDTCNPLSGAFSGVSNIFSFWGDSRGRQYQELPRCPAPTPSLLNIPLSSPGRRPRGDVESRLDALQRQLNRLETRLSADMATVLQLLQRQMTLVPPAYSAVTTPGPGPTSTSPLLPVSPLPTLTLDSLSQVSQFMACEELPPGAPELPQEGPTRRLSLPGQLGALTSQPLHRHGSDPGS
Protocol: Briefly, Chinese hamster ovary (CHO) cells stably expressing the hERG channel were dislodged from tissue culture flasks and dispensed into PPC plates. […] During the recording, background leak currents were estimated by a 100 ms step to -80 mV from an initial holding potential of -70 mV and subtracted from the subsequent current measurement. The campaign was conducted in two phases using slight differences in recording protocol. In the first phase, the initial voltage pulse used a 100 ms step to -30 mV from a holding potential of -70 mV, a 2 s conditioning step to +25 mV, and a 2 s test step to -30 mV. During the second phase of the screen, the potential during the conditioning step was raised to +45 mV. In both phases of the campaign, a secondary voltage pulse was applied using the same parameters as the second phase initial pulse. The initial and secondary pulses were applied in the absence of compound, and upon application of 1 μM and 10 μM test concentrations. Small molecule effects on hERG current density were quantified by […].
In the case of O=C(c1ccco1)N1CCN(C(=O)C2CCN(S(=O)(=O)c3cccs3)CC2)CC1, the “hERG current change (%, negative = inhibition) at 1uM” value is reported as -26.1%. For CCOC(=O)c1cnc2ccccc2c1NCCO, the “hERG current change (%, negative = inhibition) at 1uM” value was -15.2%. For Br.N=C1c2ccccc2CN1NC(=O)C1CC1, the “hERG current change (%, negative = inhibition) at 1uM” value was 7.71%. In the case of CCN(CC)c1ccc(NC(=O)CN2CCN(CC(=O)Nc3ccccc3F)CC2)cc1, the “hERG current change (%, negative = inhibition) at 1uM” value is reported as -13%. COc1ccc(-c2[nH]n(-c3ccc([N+](=O)[O-])cc3)c(=O)c2C=NCCN2CCNCC2)cc1 was tested, and the “hERG current change (%, negative = inhibition) at 1uM” value was 2.86%. For CCN1CCC(=NNC(=O)CC23CC4CC(CC(C4)C2)C3)CC1, the “hERG current change (%, negative = inhibition) at 1uM” value was 11.5%. For Cc1nc2ccc([N+](=O)[O-])cc2c(=O)n1Cc1ccc(F)cc1, the “hERG current change (%, negative = inhibition) at 1uM” value was -9.51%. In the case of Cc1ccc(CCNC(=O)c2ccc3nc4ccccc4c(=O)n3c2)cc1, the “hERG current change (%, negative = inhibition) at 1uM” value is reported as 14.3%. N=c1c2c(ncn1Cc1ccco1)Oc1cc(O)ccc1C2c1ccccc1 (centres unmarked) was tested, and the “hERG current change (%, negative = inhibition) at 1uM” value was -69.5%. With O=C(Nc1ccc(Cl)cc1)c1cncs1 the “hERG current change (%, negative = inhibition) at 1uM” value was 11.3%. For COc1ccc(C(CCN2CCCC2)c2c(O)cc(OC)cc2OC)cc1 (centres unmarked), the “hERG current change (%, negative = inhibition) at 1uM” value was -21.1%. With CCn1c2ccccc2c2cc(NC(=O)CSc3nnnn3-c3ccccc3)ccc21 the “hERG current change (%, negative = inhibition) at 1uM” value was 9.35%. O=C(C[n+]1ccc(C(=O)N/N=C/c2ccc(O)cc2)cc1)c1ccccc1.[Br-] was tested, and the “hERG current change (%, negative = inhibition) at 1uM” value was 4.63%. For O=C(Cn1c(C(=O)N2CCN(C3CCCC3)CC2)cc2sccc21)c1ccccc1, the “hERG current change (%, negative = inhibition) at 1uM” value was -51%. With COc1cccc(C(=O)C2CCCN(C/C=C/c3ccccc3OC)C2)c1 (centres unmarked) the “hERG current change (%, negative = inhibition) at 1uM” value was -2.82%. COc1ccccc1C1/C(=C(/O)c2ccccc2)C(=O)C(=O)N1CC(C)C (centres unmarked) was tested, and the “hERG current change (%, negative = inhibition) at 1uM” value was 10.7%. In the case of COc1ccc(N2C(=O)CC(NCCNc3ccc([N+](=O)[O-])cn3)C2=O)cc1 (centres unmarked), the “hERG current change (%, negative = inhibition) at 1uM” value is reported as -13.7%. For COc1cc(C(=O)Nc2ccc3nc4n(c(=O)c3c2)CCCCC4)cc(OC)c1OC, the “hERG current change (%, negative = inhibition) at 1uM” value was -1.94%. With COc1ccccc1C(=O)Nc1ccnn1C1CCN(C(C)CSC)CC1 (centres unmarked) the “hERG current change (%, negative = inhibition) at 1uM” value was -10.6%. For Nc1nc(N2CCCCC2)nc(N(c2ccccc2)c2ccccc2)n1, the “hERG current change (%, negative = inhibition) at 1uM” value was 15.2%. With Cc1ccc(NCc2nnc(SCCN3CCCCC3)n2CC2CCCO2)cc1Cl (centres unmarked) the “hERG current change (%, negative = inhibition) at 1uM” value was -59.1%. With C/C=C(/C)C(=O)O[C@@H]1c2c(ccc3ccc(=O)oc23)OC(C)(C)[C@@H]1OC(=O)/C(C)=C\C the “hERG current change (%, negative = inhibition) at 1uM” value was 9.46%. [Cl-].c1ccc(C[n+]2cccc3c4ccccc4ccc32)cc1 was tested, and the “hERG current change (%, negative = inhibition) at 1uM” value was -2.14%. For Cc1ccc(Cl)c(OCC(=O)NC2CCN(Cc3ccccc3)CC2)c1, the “hERG current change (%, negative = inhibition) at 1uM” value was -93.9%. For Cc1cc(C)cc(NC(=O)C(OC(=O)c2cccs2)c2ccccc2)c1 (centres unmarked), the “hERG current change (%, negative = inhibition) at 1uM” value was 16.7%. CCOC(=O)c1c(NC(=O)Cc2ccccc2)sc2c1CCN(C)C2.Cl was tested, and the “hERG current change (%, negative = inhibition) at 1uM” value was -19.2%. CCc1cc(CNC(=O)c2ccc(OC3CCN(CCc4ccccc4)CC3)cc2)on1 was tested, and the “hERG current change (%, negative = inhibition) at 1uM” value was -54.4%. In the case of Cc1ccsc1C(=O)C1CCCN(Cc2ccn[nH]2)C1 (centres unmarked), the “hERG current change (%, negative = inhibition) at 1uM” value is reported as 9.05%. For CCOc1ccccc1CN1CCCC(C(=O)c2ccc(OC)c(OC)c2)C1 (centres unmarked), the “hERG current change (%, negative = inhibition) at 1uM” value was -51.1%. With N=c1c(S(=O)(=O)c2ccc(Br)cc2)cc2c(=O)n3ccccc3nc2n1Cc1ccco1 the “hERG current change (%, negative = inhibition) at 1uM” value was 15.4%. In the case of Cc1ccccc1C(=O)c1cccn1CC(=O)NCCCN1CCCCC1, the “hERG current change (%, negative = inhibition) at 1uM” value is reported as 0.894%. In the case of Cc1ccc(S(=O)(=O)N(CC(=O)NCc2cccnc2)c2ccc(F)cc2)cc1, the “hERG current change (%, negative = inhibition) at 1uM” value is reported as -38.1%. For O=C1CC2(CCN(C(=O)c3cccc([N+](=O)[O-])c3)CC2)Oc2ccccc21, the “hERG current change (%, negative = inhibition) at 1uM” value was -66.7%. O=C(C[n+]1cccc(CNC(=O)c2ccc(OC(F)F)cc2)c1)c1ccccc1.[Cl-] was tested, and the “hERG current change (%, negative = inhibition) at 1uM” value was 2.3%. In the case of COc1ccc(CNCCC(c2ccccc2)c2ccc3c(c2)OCO3)cc1.Cl (centres unmarked), the “hERG current change (%, negative = inhibition) at 1uM” value is reported as -68.7%. In the case of C#CCOc1ccc(Br)cc1C(c1c(C)[nH][nH]c1=O)c1c(C)[nH][nH]c1=O, the “hERG current change (%, negative = inhibition) at 1uM” value is reported as 11.6%. For CCOC(=O)C1CCN(CC(O)COCc2ccccc2)CC1.O=C(O)C(=O)O (centres unmarked), the “hERG current change (%, negative = inhibition) at 1uM” value was 3.28%. With COC(=O)C(NC(C)=O)(Nc1ccc(Br)cn1)C(F)(F)F (centres unmarked) the “hERG current change (%, negative = inhibition) at 1uM” value was 6.68%. With COC(=O)c1ccc(NC(=S)Nc2ccc(O)cc2)cc1 the “hERG current change (%, negative = inhibition) at 1uM” value was 5.34%. With O=C(CN1CCCC1)Nc1ccc(F)cc1 the “hERG current change (%, negative = inhibition) at 1uM” value was 16.6%. CCC(=O)c1ccc(OCC(O)CN2CCOCC2)cc1 (centres unmarked) was tested, and the “hERG current change (%, negative = inhibition) at 1uM” value was 17.8%. With COc1cccc(C(=O)C2CCCN(Cc3cccn3-c3ccccn3)C2)c1 (centres unmarked) the “hERG current change (%, negative = inhibition) at 1uM” value was -84%. For O=C1CCN(CCc2ccccc2)CCN1[C@H](COc1ccccc1)c1ccccc1, the “hERG current change (%, negative = inhibition) at 1uM” value was -82.8%. With Cc1cc(N2CCCC2)nc2ccc(NC(=S)NCCCOC(C)C)cc12 the “hERG current change (%, negative = inhibition) at 1uM” value was -78.6%. In the case of O=C(Nc1ncnc2sc3c(c12)CCCCC3)c1ccc(F)cc1, the “hERG current change (%, negative = inhibition) at 1uM” value is reported as 14.2%. CCC(C)N(CCNC(=O)CC1Oc2ccc(C)cc2NC1=O)C1CCCCC1 (centres unmarked) was tested, and the “hERG current change (%, negative = inhibition) at 1uM” value was -58.1%. CCCc1[nH]n(-c2nc3ccccc3s2)c(=O)c1C=NCCN1CCOCC1 was tested, and the “hERG current change (%, negative = inhibition) at 1uM” value was -4.58%. Cn1c(=O)c2c(nc(N3CCOCC3)n2C)n(C)c1=O was tested, and the “hERG current change (%, negative = inhibition) at 1uM” value was -1.83%. CCn1nccc1C(=O)Nc1nc2ccccc2n1CCN1CCCCC1 was tested, and the “hERG current change (%, negative = inhibition) at 1uM” value was -11.2%. O=S(=O)(NC1CCCCCCC1)c1ccc(F)cc1 was tested, and the “hERG current change (%, negative = inhibition) at 1uM” value was 12.2%. For S=C(NN=C1C2CC3CC(C2)CC1C3)Nc1ccccc1, the “hERG current change (%, negative = inhibition) at 1uM” value was 11.9%. With COc1ccc(C(=O)N2CCN(c3ccc([N+](=O)[O-])c(-n4nc(C)cc4C)c3)CC2)cc1 the “hERG current change (%, negative = inhibition) at 1uM” value was -80.6%. With Cc1ccc(-c2cn(-c3ccc(OC(F)F)cc3)c3[n+]2CCCCC3)cc1.[Br-] the “hERG current change (%, negative = inhibition) at 1uM” value was -13.3%. Cc1ccc(C)c(CN2C(=O)CSc3ccc(C(=O)N4CCCC4)cc32)c1 was tested, and the “hERG current change (%, negative = inhibition) at 1uM” value was 5.65%. For COc1cc(NC(=O)C/C(C)=N/NC(=O)C2CCCCC2)c(OC)cc1Cl, the “hERG current change (%, negative = inhibition) at 1uM” value was 14.8%. For COc1cc(CN2CCN(Cc3ccc4cc(F)ccc4n3)CC2CCO)cc(OC)c1 (centres unmarked), the “hERG current change (%, negative = inhibition) at 1uM” value was -21.6%. O=C(N/N=C1\CCCc2ccccc21)c1cccc(Br)c1 was tested, and the “hERG current change (%, negative = inhibition) at 1uM” value was 9.96%. With CC(=O)c1ccc(C(=O)NC2CC(C)(C)Cc3c2cnn3-c2ccccc2)cc1 (centres unmarked) the “hERG current change (%, negative = inhibition) at 1uM” value was 5.88%. With OCCC1CN(CCCc2ccccc2)CCN1Cc1ccccc1 (centres unmarked) the “hERG current change (%, negative = inhibition) at 1uM” value was -35.6%. With Cc1cc(C(=O)NC2=NCCS2)cs1 the “hERG current change (%, negative = inhibition) at 1uM” value was -13%. In the case of COc1cc(CNCCc2ccc(S(N)(=O)=O)cc2)ccc1OCc1ccc(Cl)cc1.Cl, the “hERG current change (%, negative = inhibition) at 1uM” value is reported as -1.77%. For Cc1ccc(NC(=O)CN(C)C(=O)Cn2c(=O)oc3ccccc32)cc1, the “hERG current change (%, negative = inhibition) at 1uM” value was 7.84%.
